The record followed here is PubChem BioAssay AID602428 (Sanford-Burnham Center for Chemical Genomics, 2012).

Among all 2,500 compounds or so, about 980 (39%) were called active.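 Rule for the calls: active = mean inhibition at 5 µM reaching about 45% (limit read from the data); inactive = the rest.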 Only a sample is shown.

This experiment in a line: Gli-SUFU pathway antagonists, confirmation, single concentration, luciferase luminescence, Sufu-KO-LIGHT cells (AID 602428).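 Note: plate controls were DMSO-treated cells for no effect and wells lacking cells for full effect.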 The conditions noted are these: Gli luciferase reporter, at 5 µM, stronger effect = higher value. (In general: Reporter assays use an easily measured gene product as a stand-in for the process of interest.)
What is called inhibition is the drop in the measured response relative to a control, in per cent. Consider `C=CCOc1nc2c(c(=O)n(C)c(=O)n2C)n1Cc1ccc(Cl)cc1Cl`, for which the inhibition was 50.9% (active).

Regarding `C=CCC1(CC=C)CCCN1C(=O)c1cc(COc2ccc(-n3cncn3)cc2)on1`, the inhibition is 78.5% (active).

In the case of `N#Cc1ccc(C(=O)Nc2nc(-c3cccs3)c(C(=O)C(F)(F)F)s2)cc1`, the inhibition is 66% (active).

For `CCC1CCCCN1CCCNC(=O)Cn1nc(-c2ccccc2)ccc1=O` (stereo not drawn), the inhibition was 13.3% (inactive).

Turning to `Cc1cc(C)c(SCCc2ccncc2)c(C)c1`, the inhibition is 27% (inactive).

For `COc1cc(C(=O)OC2CCOC2=O)c([N+](=O)[O-])cc1OC` (stereo not drawn), the inhibition was 7.05% (inactive).

Regarding `CC1(C)CC(=O)c2c(n(S(=O)(=O)c3ccccc3)c3ccc(NS(=O)(=O)c4ccccc4)cc23)C1`, the inhibition was 19.1% (inactive).

On to `CCc1ccc(C2C(C#N)=C(N)N(N3CCOCC3)C3=C2C(=O)CC(C)(C)C3)s1` (stereo not drawn), for which the inhibition was 7.97% (inactive).

As for `CC(=O)N1CCCc2cc(S(=O)(=O)N3CCCC(C(=O)N4CCN(c5cccc(Cl)c5)CC4)C3)ccc21` (stereo not drawn), the inhibition was 66.9% (active).

Take `CCc1c(C)nc2cc(C)[nH]n2c1=O`: the inhibition is 29.9% (inactive).

With `COc1ccc2nc(SCC(=O)Nc3c(C)cc(C)cc3C)[nH]c2c1`, the inhibition was 23.1% (inactive).

On to `N#CC(C#N)=CN=c1ccn(Cc2ccc(Cl)cc2Cl)cc1`, for which the inhibition is 50.9% (active).

Regarding `CCN(CC)S(=O)(=O)c1ccc(Cl)c(C(=O)NC(C)C(c2cccs2)N2CCCC2)c1` (stereo not drawn), the inhibition was 15.2% (inactive).

As to `CN(c1ccc2nc3ccccc3c(=O)n2n1)C1CCCCC1`, the inhibition was 79.3% (active).

In the case of `O=[N+]([O-])c1ccc(N2CCN(CC(O)COc3ccccc3)CC2)cc1` (stereo not drawn), the inhibition was 27.5% (inactive).

As to `COc1ccccc1CNC(=O)C1CCN(c2nc3ccccc3o2)CC1`, the inhibition is 25.9% (inactive).

Turning to `COc1cccc(-n2cc(C(=O)O)c3ccccc3c2=O)c1`, the inhibition was 22.9% (inactive).

Take `COc1ccc2c(C)cc3nnnn3c2c1`: the inhibition was 17.3% (inactive).

In the case of `CC1(C)CC2CC(C)(CN2c2ncnc3ccc(Br)cc23)C1` (stereo not drawn), the inhibition is 41.5% (inactive).

In the case of `CCOc1cccc(/C=N/NC(=S)NCCN2CCOCC2)c1O`, the inhibition was 24.5% (inactive).

For `C=CCNC(=S)/N=c1/ccccn1Cc1ccccc1`, the inhibition was 50.8% (active).

Regarding `COCCn1c(CN2CCC(Cc3ccccc3)CC2)nc2c1c(=O)n(C)c(=O)n2C`, the inhibition is 58.7% (active).

In the case of `Cc1ccc(-c2nc3c(cnn3-c3ccccc3)c(=O)o2)cc1`, the inhibition is 38.2% (inactive).

For the compound `O=C1C=C(c2ccnc3cc(Cl)ccc23)C[C@@H](c2ccc3c(c2)OCO3)C1`, the inhibition is 61% (active).

For the compound `COC(=O)c1ccc(CSc2nnc(N)s2)o1`, the inhibition is 37.1% (inactive).

Regarding `CC(C)(CNC(=O)c1ccc(Cl)c(S(=O)(=O)N2CCc3ccccc3C2)c1)N1CCOCC1`, the inhibition was 22.8% (inactive).

As for `c1c2c(cc3sc(N4CCCCC4)nc13)OCCO2`, the inhibition is 34.5% (inactive).

Consider `CN(C)c1cc[n+](Cc2ccccc2)cc1`, for which the inhibition is 53% (active).

Regarding `Cc1cc(C(=O)CSc2nc(N)cc(=O)[nH]2)c(C)n1-c1cccc(F)c1`, the inhibition was 55.4% (active).

Turning to `COc1ccc(Cn2c(-c3ccc(Cl)cc3)c[n+]3ccccc23)cc1`, the inhibition is 63.2% (active).

Turning to `CSc1ncccc1C(=O)Nc1nc2ccc(F)cc2s1`, the inhibition was 79.4% (active).

`Cc1ccc(C(=O)C[n+]2cc(-c3ccccc3)n3c2CCCCC3)cc1`: the inhibition is 70.7% (active).

`O=C(O)c1ccc(N/N=C/c2ccc3ncccc3c2)cc1`: the inhibition was 61.1% (active).

In the case of `C=CCOC(=O)C1=C[C@@H](c2ccc3c(c2)OCO3)C[C@@H](OCCCCO)O1`, the inhibition is 28.9% (inactive).

With `CC1CC2=C(CC1/C=N/NC(N)=S)C(C)(C)CCC2` (stereo not drawn), the inhibition is 49.3% (active).

With `COc1ccc(C(=O)NCc2nnc(SCCOc3ccccc3)n2C)cc1`, the inhibition is 28.6% (inactive).

For `CNc1ccc(SC#N)cc1`, the inhibition was 13.2% (inactive).

As for `O=C1/C(=C/c2ccc(F)cc2)SC(=S)N1NS(=O)(=O)c1ccccc1`, the inhibition is 15.2% (inactive).

Turning to `Cc1cc(NC(=O)c2cccc(N3C(=O)CCC3=O)c2)no1`, the inhibition is 20.1% (inactive).

As to `C=CCn1c(SCC(=O)CC(=O)OCC)nc2cc(C(=O)N3CCC(C(N)=O)CC3)ccc2c1=O`, the inhibition is 20.4% (inactive).

As for `Cc1nn(C)c(Cl)c1CN1CCC(n2nccc2NC(=O)C2CCCC2)CC1`, the inhibition is 14% (inactive).

On to `CCOC(=O)c1cnc(-n2nc(C)cc2C)nc1NNc1cc(C)nc(-c2ccccc2)n1`, for which the inhibition is 53.6% (active).

Regarding `CC(=O)Nc1ccc(NC(=O)c2ccc3c(c2)C(=O)N(c2ccccc2C)C3=O)cc1`, the inhibition was 28.9% (inactive).

For `COc1ccc(OC)c(/C=N/NC(=O)c2ccc[n+](CC(=O)c3ccccc3)c2)c1`, the inhibition was 13.3% (inactive).

With `CC(C)OCC(O)CN1CCN(C(c2ccccc2)c2ccccc2)CC1` (stereo not drawn), the inhibition was 10.4% (inactive).

Turning to `COc1ccc(OC)c(Cc2cnc3nc(N)nc(N)c3c2C)c1`, the inhibition is 51.4% (active).

On to `Cc1ccccc1C(=O)NC(=S)Nc1ccc(N2CCN(C(=O)c3ccccc3)CC2)cc1`, for which the inhibition is 64.5% (active).

In the case of `O=C(C[C@H]1C/C=C\C[C@@H](NC(=O)OCC2c3ccccc3-c3ccccc32)C(=O)O[C@@H](c2ccccc2)CNC1=O)N[C@H](CO)Cc1ccccc1`, the inhibition is 57.2% (active).

Take `CC(=O)c1c(C)[nH]c(C(=O)OCC(=O)Nc2sc3c(c2C#N)CCCC3)c1C`: the inhibition was 59% (active).

Consider `CCN(CC(=O)Nc1cc(Cl)ccc1C)C(=O)CSCc1ccc(C)cc1`, for which the inhibition was 28.9% (inactive).

In the case of `Cc1c(Cl)c([N+](=O)[O-])nn1Cc1ccc(C(=O)N/N=C\c2cc(Cl)ccc2O)o1`, the inhibition was 57.9% (active).

With `O=C(NCCOCc1ccc(Cl)cc1)c1ncn[nH]1`, the inhibition was 9.09% (inactive).

As to `Cc1ccc(C)c(S(=O)(=O)N2CCN(c3ncnc4sccc34)CC2)c1`, the inhibition is 54% (active).

Turning to `CCCOc1ccc(Cc2c(Cl)nc(SC)nc2NC)cc1`, the inhibition was 60.5% (active).

Regarding `c1ccc(-n2nnnc2N2CCOCC2)cc1`, the inhibition was 6.89% (inactive).

For `CCCCC(=O)NC(c1ccc(OC)c(OC)c1)c1ccc2cccnc2c1O` (stereo not drawn), the inhibition is 55% (active).

Turning to `O=C(NC1CCN(C(=S)Nc2ccc(Cl)cc2)CC1)C1CCCCC1`, the inhibition was 10.8% (inactive).

Consider `O=C(Nc1cccc(S(=O)(=O)Nc2ccc(Cl)cc2)c1)c1ccc2c(c1)OCCO2`, for which the inhibition is 37.7% (inactive).

As for `Cc1nonc1C1CCCN1C(=O)c1cc(COc2cccc(C(F)(F)F)c2)on1` (stereo not drawn), the inhibition is 26.7% (inactive).

Turning to `COC(=O)c1ccccc1NC(=O)C1(S(=O)(=O)c2ccc(Cl)cc2)CC1`, the inhibition was 15.8% (inactive).

In the case of `CCCCNc1nc2c(c(=O)n(C)c(=O)n2C)n1Cc1cccc(OC)c1`, the inhibition was 72.5% (active).

In the case of `CCOC(=O)c1ccc(NC(=O)Cn2cnc3cc(C)c(C)cc32)cc1`, the inhibition was 76.1% (active).

Regarding `Cc1cccc(NS(=O)(=O)c2ccc(-c3cnc(C4CC4)o3)cc2)c1`, the inhibition was 36.7% (inactive).

As for `CNc1nnc(-c2ccco2)s1`, the inhibition is 23.3% (inactive).

`COc1ccccc1/C=C/CN1CCC(CO)(Cc2ccccc2)CC1`: the inhibition was 12.3% (inactive).

Turning to `Cc1ccc(Nc2nc(N3CCOCC3)nc(N3CCOCC3)n2)cc1Cl`, the inhibition was 33.3% (inactive).

Regarding `Cc1ccsc1C(=O)OCC(=O)c1cc(C)n(CC2CCCO2)c1C` (stereo not drawn), the inhibition is 85.5% (active).

With `O=C(CN1C(=O)c2ccccc2S1(=O)=O)N1CCc2ccccc21`, the inhibition is 57.7% (active).

In the case of `COc1ccc(C(=O)NC2CCCc3c2cnn3-c2cccc(C)c2C)c(OC)n1` (stereo not drawn), the inhibition was 51.3% (active).

With `O=C(Nc1nc2ccc([N+](=O)[O-])cc2s1)c1ccc(S(=O)(=O)N2CCCc3ccccc32)cc1`, the inhibition was 82.2% (active).

As to `CN(C)CCN(C(=O)C1CCCCC1)c1nc2cc3c(cc2s1)OCO3`, the inhibition is 14.1% (inactive).

`COc1ccccc1CCNC(=O)C(=O)NCCC1CCCCN1S(=O)(=O)c1cccs1` (stereo not drawn): the inhibition was 48.8% (active).

For the compound `Cc1ccc(S(=O)(=O)NC(C)C(=O)Nc2ccccc2C(=O)N2CCCC2)cc1` (stereo not drawn), the inhibition is 14.3% (inactive).

Consider `Cc1cc2[nH]ncc2cc1NC(=S)NC(=O)c1ccccc1`, for which the inhibition was 6.93% (inactive).

In the case of `Cc1cc([N+](=O)[O-])c(-c2ccc(/C=N/n3cnnc3)o2)cc1Cl`, the inhibition is 15.1% (inactive).

For `Cc1ccc(NC(=O)CN(C)CC(=O)Nc2cccc(F)c2)cc1[N+](=O)[O-]`, the inhibition is 67.8% (active).

With `CC[n+]1c(C)n(-c2ccccc2)c2ccc(NC(C)=O)cc21`, the inhibition was 80.2% (active).

Regarding `COc1ccc(NS(=O)(=O)c2ccc(NC(C)=O)cc2)cc1OC`, the inhibition is 51.5% (active).

For `C/C(=N\NC(=O)Cc1ccc(Cl)cc1)c1ccccn1`, the inhibition is 86.9% (active).

Consider `CCN(CCO)C(=S)Nc1cc(C(=O)OC)ccc1C(=O)OC`, for which the inhibition is 21.2% (inactive).

With `NS(=O)(=O)c1ccc(CCNC(=O)CCCn2c(SCC(=O)N3CCCC3)nc3ccsc3c2=O)cc1`, the inhibition is 8.32% (inactive).

In the case of `CCN(CC)CCNC(=O)c1ccc(NC(=O)c2cc(-c3ccncc3)nc3ccccc23)cc1`, the inhibition is 23% (inactive).

As for `COC(=O)Cc1[nH]n(-c2nc3ccccc3s2)c(=O)c1C(C)=Nc1ccc(OC)cc1`, the inhibition was 91.5% (active).

For the compound `Cn1c(=O)c2c(nc(NCCc3ccccc3)n2Cc2ccccc2)n(C)c1=O`, the inhibition was 57.1% (active).

With `O=C(CN1CCN(S(=O)(=O)c2cc(Cl)ccc2Cl)CC1)c1ccc(O)c(O)c1`, the inhibition is 22.3% (inactive).

For the compound `Cc1ccc(NC(=S)Nc2ccc(F)cc2)cc1`, the inhibition was -13.7% (inactive).

Turning to `CCOC(=O)c1cnc(Nc2nc3ccccc3o2)nc1CSC(=S)N1CCCCC1`, the inhibition is 35.3% (inactive).

In the case of `CCCc1nc(N)nc2c1C(=O)CC(C)(C)C2`, the inhibition is 16.9% (inactive).

Turning to `CC1(C)Cc2ccccc2/C(=C/C(=O)c2ccccc2)N1`, the inhibition was 27.6% (inactive).

As to `CCc1c(C)[nH]c(=S)c(C#N)c1C`, the inhibition is 25.3% (inactive).

For the compound `O=c1c2ccccc2nc2n1C(CSCc1cccc(C(F)(F)F)c1)CS2` (stereo not drawn), the inhibition was 67.6% (active).

Consider `COc1ccc(NC(=O)[C@H](NC(=O)[C@@H]2Cc3ccccc3CN2)c2ccccc2)cc1`, for which the inhibition was 17.9% (inactive).

Regarding `O=C(Nc1cc2c3c(c1)C1CCCC1CN3CC1CCCC21)c1ccc([N+](=O)[O-])cc1` (stereo not drawn), the inhibition is 79% (active).
